Only some compounds are listed: those with a hit (about 12% of all), similar ones and a draw of the others.
HP1b chromo inh: HTS for Inhibitors of HP1-beta Chromodomain Interactions with Methylated Histone Tails; AlphaScreen HP1-beta / biotin-H3K9me3 peptide binding; Chromobox protein homolog 1 (Homo sapiens), P83916; Potency, µM (series often up to 114 µM), for the others: at the highest dose activity change, negative = inhibition, hits mostly inhibitors; 0.56% of 390,000 active; note: nearly all actives have a fitted effect of over 70% in size
Target sequence (P83916 whole entry, looked up): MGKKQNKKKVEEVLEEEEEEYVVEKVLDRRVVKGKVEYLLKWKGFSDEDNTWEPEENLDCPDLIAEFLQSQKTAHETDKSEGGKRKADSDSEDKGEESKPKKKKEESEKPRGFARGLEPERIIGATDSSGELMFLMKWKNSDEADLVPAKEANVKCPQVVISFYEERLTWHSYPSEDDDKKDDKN
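Compound inhibition of the preformed complex between 50 nM HP1-beta and 50 nM biotinylated H3K9me3 peptide was read by AlphaScreen. Buffer was PBS pH 7.4 with 0.01% Tween-20. Incubations ran 30 min at room temperature, with 10 ug/mL donor/acceptor beads.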
G9a inh: qHTS Assay for Inhibitors of Histone Lysine Methyltransferase G9a | Histone-lysine N-methyltransferase EHMT2 (Homo sapiens), Q96KQ7 | Potency, µM (doses to about 102 µM), without a hit: top-dose activity, negative = inhibition, most hits filed as inhibitors | G9a H3K9 monomethylation, AlphaScreen, 2 h | AID 504332, 2011 | 8.8% of 350,000 active; note: % is set by controls: 0 for no effect and ±100 for the full control effect; nearly all actives have a fitted effect of over 75% in size
Target sequence (Q96KQ7 913-1193 limits assumed): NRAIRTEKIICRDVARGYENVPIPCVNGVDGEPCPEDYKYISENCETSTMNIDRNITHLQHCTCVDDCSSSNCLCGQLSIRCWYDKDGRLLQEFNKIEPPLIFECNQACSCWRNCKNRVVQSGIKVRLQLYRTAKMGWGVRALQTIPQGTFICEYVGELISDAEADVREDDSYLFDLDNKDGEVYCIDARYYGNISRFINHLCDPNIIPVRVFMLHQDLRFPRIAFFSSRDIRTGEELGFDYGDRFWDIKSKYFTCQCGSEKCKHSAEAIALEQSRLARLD
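G9a (20 nM) preincubated 15 min RT with compounds, then 500 nM biotinylated H3K9 peptide and 20 uM SAM added; 2 h RT reaction. Monomethyl-H3K9 product detected by AlphaScreen with anti-H3K9me1 antibody, streptavidin donor and anti-rabbit IgG acceptor beads.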
JMJD2A Tudor: qHTS Assay for Inhibitors of JMJD2A-Tudor Domain; AlphaScreen JMJD2A-Tudor / H3K4me3 peptide binding; Potency, µM (titrated, usually from 114 µM), without a hit: at the highest dose activity change, negative = inhibition, actives largely listed as inhibitors; Lysine-specific demethylase 4A (Homo sapiens), O75164; AID 504339, 2011; 4.4% of 390,000 active; note: % is set by controls: 0 for no effect and ±100 for the full control effect; nearly all actives have a fitted effect of over 50% in size
BAZ2B inh: qHTS Assay for Inhibitors of BAZ2B; Bromodomain adjacent to zinc finger domain protein 2B (Homo sapiens), Q9UIF8; AlphaScreen BAZ2B-H3K14Ac peptide displacement; Potency, µM (top dose mostly 114 µM), for inactives: top-dose activity change, negative = inhibition, usual class: inhibitors; 4.4% of 360,000 active; AID 504333, 2011; note: % is set by controls: 0 for no effect and ±100 for the full control effect; nearly all actives have a fitted effect of over 60% in size
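AlphaScreen displacement of biotin-H3(5-23)K14Ac peptide (50 nM final) from BAZ2B (50 nM final) in PBS pH 7.4, 0.01% Tween-20; complex preformed 30 min RT, then compounds (top 110 uM) 30 min RT, beads 20 min dark.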
L3MBTL1 inh: qHTS Assay for the Inhibitors of L3MBTL1 | AID 485360, 2010 | Potency, µM (titrated, usually from 57.1 µM), inactives show top-dose activity, negative = inhibition, hits mostly inhibitors | Lethal(3)malignant brain tumor-like protein 1 (Homo sapiens), Q9Y468 | 0.66% of 230,000 active | AlphaScreen L3MBTL1–H3K9me1 peptide binding; note: % is set by controls: 0 for no effect and ±100 for the full control effect; nearly all actives have a fitted effect of over 60% in size
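L3MBTL1 50 nM + b-AHA-H3(1-15)K9me1 75 nM, 30 min RT; compound added, 30 min RT; streptavidin donor/Ni-chelate acceptor beads 10 ug/mL each final, 30 min RT dark; AlphaScreen read.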
Sfp inh: qHTS Assay for Inhibitors of Bacillus subtilis Sfp phosphopantetheinyl transferase (PPTase). 4'-phosphopantetheinyl transferase ffp (Bacillus subtilis), Q9F4F7. Biochemical Sfp PPTase activity, qHTS. Potency, µM, inactives show largest response in the series, negative = inhibition, most hits filed as inhibitors. 3.5% of 310,000 active. AID 1490, 2009;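 note: the enzyme is Sfp with the accession as filed and its product quenches rhodamine fluorescence; 0% = enzyme reaction without inhibitor and -100% = no enzyme wells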
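Step 1, compound plus 15 nM Sfp-PPTase, 15 min, room temperature. Step 2, add rhodamine-CoA (5 uM) and BHQ-2-YbbR (12.5 uM). Step 3, read 525/598 nm fluorescence at 0 and 30 min.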
Active calls of the source: *; [ ] = another dose, or the depositor's remark. Calls come from the whole dose curve; as a rule, active = well fitted curve in the direction sought with a large enough effect; inconclusive = small, poorly fitted or top-dose-only effect, or another doubt; inactive = no such curve, though single readings can be large; an effect the other way counts as inactive or inconclusive. Potency is the fitted concentration of half-maximal effect.

`COc1ccccc1NC(=O)N(Cc1ccco1)C1CCN(C(C)=O)CC1` gave HP1b chromo inh 49.6%, G9a inh 6.2%[59 µM], JMJD2A Tudor -12.8% and BAZ2B inh 4.1%.
For CN1CCN(c2cc(N3CCCC3)c([N+](=O)[O-])cc2F)CC1 the results were HP1b chromo inh inconclusive, G9a inh inconclusive, JMJD2A Tudor inconclusive, BAZ2B inh -36.4%, L3MBTL1 inh -3.6% and Sfp inh 23.6%.
`CN1C2CCC1CC(OC(c1ccc(F)cc1)c1ccc(F)cc1)C2` (stereo not drawn) gave G9a inh 12.0%[59 µM] and Sfp inh 12.3%.
`O=C(N=Nc1c(O)[nH]c(=O)[nH]c1=O)C1COc2cc3ccccc3cc2O1` (stereo not drawn) gave HP1b chromo inh -15.7%, G9a inh 50.1µM*, JMJD2A Tudor -15.0%[11.4 µM], BAZ2B inh inconclusive, L3MBTL1 inh inconclusive and Sfp inh 56.2µM*.
Screening CCOc1ccc(N2C(=O)/C(=C/c3ccco3)C(=O)NC2=S)cc1 returned HP1b chromo inh 1.58µM*, G9a inh 16.1%[0.501 µM], JMJD2A Tudor 0.794µM*, BAZ2B inh 28.2µM*, L3MBTL1 inh -8.0%[2.29 µM] and Sfp inh 35.5µM*.
`C[C@]12CCC3C(C=CC4=CC(=O)CC[C@]43C)C1CC[C@]2(O)CCC(=O)O` (stereo partly drawn) gave G9a inh 5.7%[2.33 µM] and Sfp inh 7.9%.
Cn1c(=O)c2c(nc(N/N=C/c3c(O)n(-c4ccccc4)c(=S)[nH]c3=O)n2C)n(C)c1=O was read as HP1b chromo inh -2.3%, G9a inh -6.4%[59 µM], JMJD2A Tudor inconclusive, BAZ2B inh -10.5%, L3MBTL1 inh 9.0% and Sfp inh 79.4µM*.
NC(=O)c1ccc(N=Cc2c(O)n(Cc3ccco3)c(=O)[nH]c2=O)cc1 was read as HP1b chromo inh 119.3%, G9a inh 39.8µM*, JMJD2A Tudor inconclusive, BAZ2B inh inconclusive and Sfp inh -8.7%.
`C[C@@H]1O[C@H](C[N+](C)(C)C)C[C@@H]1O` gave G9a inh 15.5%[59 µM] and Sfp inh 22.4%.
`COc1cc(/C=C2/C(=O)NC(=O)N(c3ccc(C)cc3)C2=O)cc(OC)c1OC` gave HP1b chromo inh -7.5%, G9a inh -4.5%[12.7 µM], JMJD2A Tudor -13.5%, BAZ2B inh -4.2%, L3MBTL1 inh -0.2% and Sfp inh 50.1µM*.
Cc1c(N=Nc2c(O)n(-c3ccc(Br)cc3)c(=O)[nH]c2=O)c(=O)n(-c2ccccc2)n1C was read as HP1b chromo inh 28.2%, JMJD2A Tudor 35.5µM*, BAZ2B inh 28.2µM*, L3MBTL1 inh inconclusive and Sfp inh -27.7%.
`CCCCC[C@@H](/C=C/C=C\CCCCCCCCCC(=O)O)OO` gave Sfp inh 1.9%.
`O=C1NC(=O)C2(Cc3ccccc3N3CCCC32)C(=O)N1c1cccc(Cl)c1` (stereo not drawn) gave HP1b chromo inh 30.9%, G9a inh 31.6µM*, JMJD2A Tudor -32.4%, BAZ2B inh 9.7%, L3MBTL1 inh 1.1% and Sfp inh -11.3%.
`O=C(O)CNC1c2ccccc2CSc2ccccc21` (stereo not drawn) gave HP1b chromo inh 4.5% and JMJD2A Tudor 17.8µM*.

Screening data deposited in PubChem BioAssay by National Center for Advancing Translational Sciences (NCATS).
